The record followed here is PubChem BioAssay (Tox21).

The structures appear in SMILES notation. A number with no mark means an inactive call. Records with an inconclusive call do not appear. Activity calls are given as the source filed them. Unless noted, calls come from the whole dose curve; as a rule, active = well fitted curve in the direction sought with a large enough effect in the repeat runs; inconclusive = weak or mixed curves; inactive = no such curve, though single readings can be large; an effect the other way counts as inactive or inconclusive.

A short description of experiment [1]: qHTS assay to identify small molecule agonists of the hypoxia (HIF-1) signaling pathway - cell viability counter screen (AID 1224844; calls by dose curve; note: nearly all actives have a fitted effect of over 50% in size; note: potency is the fitted concentration of half-maximal effect). An outline of the steps: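 Luminescent ATP content (CellTiter-Glo, 30 min, room temperature) served as the viability measure in HRE-bla ME-180 cells exposed to compounds for 17 hrs in low-serum medium (0.5% dialyzed FBS).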
Experiment [2] in a line: qHTS assay to identify small molecule agonists of H2AX (AID 1224845; active = well fitted activation curve with a large enough effect in the signal ratio in the repeat runs, not every such curve was filed as active; the % refers to the signal ratio). An outline of the steps:
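Wild-type CHO-K1 cells plated overnight, then exposed 3 hr at 37C to compounds at 15 concentrations (0.76% DMSO). Lysed, then HTRF anti-pH2AX(S139)-cryptate/anti-H2AX-d2 detection after 24 hr at room temperature; emissions 665 and 620 nm.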
A general note: Quantitative high-throughput screening tests each substance at several concentrations.

The nature of experiment [3]: qHTS assay to identify small molecule agonists of the hypoxia (HIF-1) signaling pathway (AID 1224846; active = well fitted activation curve with a large enough effect in the signal ratio in the repeat runs, not every such curve was filed as active; the % refers to the signal ratio). In outline: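 Measured by blue/green FRET after loading CCF4-AM: beta-lactamase expressed from a hypoxia response element in ME-180 cells. Test agents were delivered in DMSO and left 17 hrs; cells had been plated 5 hrs earlier in low-serum (0.5% dialyzed FBS) medium.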

Experiment [4] can be described thus: qHTS assay to identify small molecule agonists of H2AX - cell viability counter screen (AID 1224847; calls by dose curve; note: top concentration of the series differs between compounds; nearly all actives have a fitted effect of over 30% in size). In outline:
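For this counter screen, overnight-attached CHO-K1 cells received test compounds (15 concentrations, 0.76% DMSO final); 3 hr later at 37C, CellTiter-Glo reagent was added and luminescence recorded after 30 min at room temperature.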

Experiment [5] can be described thus: qHTS assay to identify small molecule antagonists of the estrogen related receptor (ERR) signaling pathway from Tox21 library (AID 1224848). Note: nearly all actives have a fitted effect of over 50% in size. In outline: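 Screening used an ERR reporter line supplied by NTP, exposed for 18 h at 37 C to library compounds delivered in DMSO. Signal was luciferase luminescence developed with ONE-Glo at room temperature for 30 min.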

The nature of experiment [6]: qHTS assay to identify small molecule agonists of the estrogen related receptor (ERR) signaling pathway from Tox21 library (AID 1224849; calls by dose curve; note: nearly all actives have a fitted effect of over 15% in size). The conditions noted are these: ERR reporter cell line, ONE-Glo luciferase, 18 h; at 92.4 µM (top of the series) unless noted. An outline of the steps: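 We plated ERR reporter cells, waited 6 h, added compounds in DMSO by pin tool and incubated them 18 h at 37 C. ONE-Glo was then added and luminescence read after 30 min.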

Experiment [7] is described as follows: qHTS RealTime-Glo MT Cell Viability Assay in HepG2 cells - 24 hour (AID 1224867). Note: nearly all actives have a fitted effect of over 50% in size. An outline of the steps: (§1)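 HepG2 suspension premixed with RealTime-Glo reagents is plated at 600 cells per well and left 5 h at 37 C/5% CO2. Compounds in DMSO then go in, and bioluminescence reflecting viable cell number is recorded over 40 h.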
The nature of experiment [8]: qHTS RealTime-Glo MT Cell Viability Assay in HEK293 cells - 32 hour (AID 1224868). Note: top concentration of the series differs between compounds; nearly all actives have a fitted effect of over 50% in size. An outline of the steps:
(§2)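 Reads taken at 0, 8, 16, 24, 32 and 40 h from the same wells. HEK293 cells (600/well) carried RealTime-Glo reagents from seeding, with compound added after a 5 h settle at 37 C.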

A short description of experiment [9]: A CellTox Green Cytotoxicity Assay to monitor cytotoxicity in HEK293 cells - 0 hour (AID 1224869). Note: nearly all actives have a fitted effect of over 50% in size. In outline: (§3)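 Each value comes from one timepoint of a single continuous run in which HEK293 cells with CellTox Green were exposed to compound for up to 40 h at 37 C, dye fluorescence rising with cell death.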
A short description of experiment [10]: qHTS RealTime-Glo MT Cell Viability Assay in HepG2 cells - 40 hour (AID 1224870). Note: nearly all actives have a fitted effect of over 50% in size. An outline of the steps:
(§4)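 HepG2 cells mixed with RealTime-Glo MT reagents (NanoLuc plus cell-permeant prosubstrate) were seeded at 600 cells/well, incubated 5 h at 37 C/5% CO2, then pinned with compounds in DMSO; nonlytic luminescence tracked viability during 40 h treatment.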

Experiment [11] in a line: A CellTox Green Cytotoxicity Assay to monitor cytotoxicity in HEK293 cells - 40 hour (AID 1224871). Note: nearly all actives have a fitted effect of over 45% in size. An outline of the steps: as §3
The nature of experiment [12]: qHTS RealTime-Glo MT Cell Viability Assay in HEK293 cells - 16 hour (AID 1224872). In outline: as §2
The nature of experiment [13]: qHTS RealTime-Glo MT Cell Viability Assay in HepG2 cells - 8 hour (AID 1224873). Note: nearly all actives have a fitted effect of over 55% in size. In outline: as §4
Experiment [14] is described as follows: qHTS RealTime-Glo MT Cell Viability Assay in HEK293 cells - 40 hour (AID 1224874). Note: nearly all actives have a fitted effect of over 50% in size. To be noted: RealTime-Glo luminescence; max response: stronger effect = lower value. An outline of the steps:
(§5)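 qHTS format; HEK293 cells with NanoLuc/prosubstrate reagent, 37 C/5% CO2 for 5 h pre-dosing; compounds 23 nL in DMSO; luminescence at each time point reflects viable cells.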

The nature of experiment [15]: A CellTox Green Cytotoxicity Assay to monitor cytotoxicity in HEK293 cells - 24 hour (AID 1224875). Note: nearly all actives have a fitted effect of over 45% in size. An outline of the steps: as §3
A short description of experiment [16]: A CellTox Green Cytotoxicity Assay to monitor cytotoxicity in HepG2 cells - 16 hour (AID 1224876). Note: nearly all actives have a fitted effect of over 45% in size. In outline:
(§6)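 Continuous culture of HepG2 cells with a membrane-impermeant DNA dye; rising fluorescence marks dead cells. Compound exposure lasted up to 40 h at 37 C, with reads every 8 h from 0 h.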

The nature of experiment [17]: qHTS RealTime-Glo MT Cell Viability Assay in HepG2 cells - 32 hour (AID 1224877). Note: nearly all actives have a fitted effect of over 55% in size. In outline:
as §1

A short description of experiment [18]: A CellTox Green Cytotoxicity Assay to monitor cytotoxicity in HepG2 cells - 24 hour (AID 1224878). Note: nearly all actives have a fitted effect of over 45% in size. Note: potency is the fitted concentration of half-maximal effect. An outline of the steps: as §6
A short description of experiment [19]: A CellTox Green Cytotoxicity Assay to monitor cytotoxicity in HepG2 cells - 40 hour (AID 1224879). Note: nearly all actives have a fitted effect of over 40% in size. Note: potency is the fitted concentration of half-maximal effect. In outline: as §6
The nature of experiment [20]: qHTS RealTime-Glo MT Cell Viability Assay in HEK293 cells - 0 hour (AID 1224880). In outline: as §5
% is set by controls: 0 for no effect and ±100 for the full control effect.

Turning to `O=C(O)C(c1ccc(Cl)cc1)c1ccc(Cl)cc1`, the Potency result in experiment [1], in experiment [2], in experiment [4], in experiment [5], in experiment [7] and in experiment [8] was “inactive” in each case. In addition, the Potency result in experiment [9], in experiment [10], in experiment [11], in [12], in [13] and in [15] was “inactive” in each case. For the same compound, the Potency result in experiment [16], in [17], in experiment [18], in experiment [19] and in [20] was “inactive” each time. The outcome in [3] was inactive. The activity change, positive = activation in experiment [6] was -7.31%. In addition, the max response in experiment [14] is -1.91%.

In the case of `CC(=O)OC/C=C/c1ccccc1`, the Potency result in experiment [1], in experiment [2], in experiment [4], in experiment [5], in experiment [7] and in experiment [8] was “inactive” in each case. Moreover, the Potency entry in experiment [9], in experiment [10], in [11], in experiment [13], in experiment [15] and in experiment [16] was “inactive” in each case. Also, the Potency entry in experiment [17], in experiment [18], in experiment [19] and in [20] was “inactive” throughout. Besides, the outcome in experiment [3] was inactive. Also, in experiment [6], the activity change, positive = activation is 0.279%. In experiment [14], the max response was 5.43%.

Regarding `O=CNc1ccccc1`, the Potency entry in [1], in experiment [2], in [4], in experiment [5], in experiment [7] and in experiment [8] was “inactive” throughout. Also, the Potency entry in experiment [9], in experiment [10], in [11], in [13], in experiment [15] and in experiment [16] was “inactive” in each case. Also, the Potency entry in experiment [17], in experiment [18], in [19] and in experiment [20] was “inactive” throughout. In experiment [3], the compound was classed as inactive. Besides, the activity change, positive = activation in experiment [6] is -1.57%. Besides, the max response in experiment [14] is -8.05%.

Take `CN1CCC(=C2c3ccccc3CCc3sccc32)CC1`: the Potency in [1] was 16.9 µM (active); in experiment [18] it was 23.9 µM (active); in experiment [19] it was 23.9 µM (active). In addition, the Potency entry in experiment [2], in experiment [4], in [5], in experiment [7], in [9] and in [10] was “inactive” each time. Besides, the Potency result in experiment [11], in experiment [12], in [13], in experiment [15] and in [17] was “inactive” throughout. Moreover, the call in experiment [3] was inactive. For the same compound, the activity change, positive = activation in [6] is -9.84% [at 42.5 µM].

Take `COC(=O)C(C)=O`: the Potency result in [1], in [2], in experiment [4], in experiment [5], in experiment [7] and in [8] was “inactive” each time. The Potency result in experiment [9], in experiment [10], in experiment [11], in experiment [12], in experiment [13] and in [15] was “inactive” in each case. The Potency entry in [16], in experiment [17], in experiment [18], in experiment [19] and in experiment [20] was “inactive” each time. Further, the result in [3] was inactive. Besides, in experiment [6], the activity change, positive = activation is -4.12%. For the same compound, the max response in experiment [14] was -0.909%.

Regarding `CC(O)C1CCCCC1` (centres undefined), the Potency entry in experiment [1], in [2], in experiment [4], in experiment [5], in [7] and in experiment [8] was “inactive” in each case. The Potency result in [9], in experiment [10], in experiment [11], in experiment [12], in [13] and in experiment [15] was “inactive” in each case. The Potency entry in experiment [16], in [17], in experiment [18], in experiment [19] and in [20] was “inactive” throughout. Besides, in experiment [3], the outcome was inactive. For the same compound, the activity change, positive = activation in experiment [6] was 6.48%. Moreover, in experiment [14], the max response is 3.26%.
